Test results reported in PubChem BioAssay AID1508601 (ICCB-Longwood Screening Facility, Harvard Medical School, 2020).
About 85 (1%) of roughly 5,700 compounds were called active. No stated cut-off is given here; in the data, active means p53-positive nuclei above about 36% (passing the limit was not always enough); inactive means the rest. For the sample, actives were picked, then their nearest neighbours and some compounds at random.

Tests used:
[1] = nuclear p53 accumulation, HPV+ cells – imaging, p53-positive nuclei imaging, 24 h, 48 h (AID 1508601); settings: 24/48 h
[2] = biological target: Cellular tumor antigen p53 (Homo sapiens) (UniProt P04637); test: as above; settings: 24/48 h, stronger effect = higher value
Chain of Cellular tumor antigen p53 (Homo sapiens) (P04637 whole entry, looked up): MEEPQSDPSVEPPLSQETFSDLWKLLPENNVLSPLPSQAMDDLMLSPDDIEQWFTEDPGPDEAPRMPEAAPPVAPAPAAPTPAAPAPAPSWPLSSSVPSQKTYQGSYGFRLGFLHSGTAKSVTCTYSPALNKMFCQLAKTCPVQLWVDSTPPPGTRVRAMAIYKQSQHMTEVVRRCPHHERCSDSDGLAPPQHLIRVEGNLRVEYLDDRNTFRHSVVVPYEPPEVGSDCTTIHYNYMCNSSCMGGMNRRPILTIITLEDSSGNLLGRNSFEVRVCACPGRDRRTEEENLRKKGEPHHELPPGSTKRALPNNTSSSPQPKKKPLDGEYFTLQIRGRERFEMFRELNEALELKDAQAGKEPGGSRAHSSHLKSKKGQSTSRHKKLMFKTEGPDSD

[3] = measured here: cell number at 24 h, Library stock concentration: 3.33 mM
[4] = measured here: cell number at 24 h, Library stock concentration: 10 mM
[5] = measured here: cell number at 48 h, Library stock concentration: 3.33 mM
[6] = measured here: cell number at 48 h, Library stock concentration: 10 mM
[7] = Library stock concentration: 3.33 mM
[8] = Library stock concentration: 10 mM
[9] = measured here: p53 positive nuclei at 24 h, Library stock concentration: 3.33 mM
[10] = measured here: p53 positive nuclei at 24 h, Library stock concentration: 10 mM

Question: For OC(c1cc(C(F)(F)F)nc2c(C(F)(F)F)cccc12)[C@H]1CCCCN1 (stereo partly drawn), which nuclei count, normalised ([1]; measured here: cell number at 24 h, Library stock concentration: 500 nM) is on record?
Answer: 110%

Question: And the nuclei count, normalised ([1]; measured here: cell number at 24 h, Library stock concentration: 1.5 uM)?
Answer: 109%

Question: What about the nuclei count, normalised ([1]; measured here: cell number at 24 h, Library stock concentration: 4.6 uM) of the same molecule?
Answer: 109%

Question: And the nuclei count, normalised ([1]; measured here: cell number at 24 h, Library stock concentration: 13.7 uM)?
Answer: 101%

Question: And the nuclei count, normalised ([1]; measured here: cell number at 24 h, Library stock concentration: 41 uM)?
Answer: 117%

Question: And the nuclei count, normalised ([1]; measured here: cell number at 24 h, Library stock concentration: 123 uM)?
Answer: 109%

Question: And the nuclei count, normalised ([1]; measured here: cell number at 24 h, Library stock concentration: 370 uM)?
Answer: 109%

Question: And the nuclei count, normalised ([1]; measured here: cell number at 24 h, Library stock concentration: 1.111 mM)?
Answer: 110%

Question: What about the nuclei count, normalised [1, 3] of the same molecule?
Answer: 95.3%

Question: What about the nuclei count, normalised ([1]; measured here: cell number at 24 h, Library stock concentration: 3.333 mM) of the same molecule?
Answer: 112%

Question: And the nuclei count, normalised [1, 4]?
Answer: 86.2%

Question: And the nuclei count, normalised ([1]; measured here: cell number at 48 h, Library stock concentration: 500 nM)?
Answer: 105%

Question: What about the nuclei count, normalised ([1]; measured here: cell number at 48 h, Library stock concentration: 1.5 uM) of the same molecule?
Answer: 105%

Question: What about the nuclei count, normalised ([1]; measured here: cell number at 48 h, Library stock concentration: 4.6 uM) of the same molecule?
Answer: 112%

Question: What about the nuclei count, normalised ([1]; measured here: cell number at 48 h, Library stock concentration: 13.7 uM) of the same molecule?
Answer: 103%

Question: And the nuclei count, normalised ([1]; measured here: cell number at 48 h, Library stock concentration: 41 uM)?
Answer: 120%

Question: What about the nuclei count, normalised ([1]; measured here: cell number at 48 h, Library stock concentration: 123 uM) of the same molecule?
Answer: 113%

Question: What about the nuclei count, normalised ([1]; measured here: cell number at 48 h, Library stock concentration: 370 uM) of the same molecule?
Answer: 110%

Question: And the nuclei count, normalised ([1]; measured here: cell number at 48 h, Library stock concentration: 1.111 mM)?
Answer: 113%

Question: What about the nuclei count, normalised [1, 5] of the same molecule?
Answer: 94.9%

Question: And the nuclei count, normalised ([1]; measured here: cell number at 48 h, Library stock concentration: 3.333 mM)?
Answer: 116%

Question: What about the nuclei count, normalised [1, 6] of the same molecule?
Answer: 99.6%

Question: And the p53-positive nuclei, normalised ([2]; Library stock concentration: 500 nM)?
Answer: -0.00517% (inactive)

Question: What about the p53-positive nuclei, normalised ([2]; Library stock concentration: 1.5 uM) of the same molecule?
Answer: -0.125% (inactive)

Question: And the p53-positive nuclei, normalised ([2]; Library stock concentration: 4.6 uM)?
Answer: 0.0484% (inactive)

Question: What about the p53-positive nuclei, normalised ([2]; Library stock concentration: 13.7 uM) of the same molecule?
Answer: -0.00344% (inactive)

Question: What about the p53-positive nuclei, normalised ([2]; Library stock concentration: 41 uM) of the same molecule?
Answer: -0.185% (inactive)

Question: And the p53-positive nuclei, normalised ([2]; Library stock concentration: 123 uM)?
Answer: -0.102% (inactive)

Question: And the p53-positive nuclei, normalised ([2]; Library stock concentration: 370 uM)?
Answer: -0.0936% (inactive)

Question: And the p53-positive nuclei, normalised ([2]; Library stock concentration: 1.111 mM)?
Answer: -0.065% (inactive)

Question: And the p53-positive nuclei, normalised [2, 7]?
Answer: 4.69% (inactive)

Question: What about the p53-positive nuclei, normalised ([2]; Library stock concentration: 3.333 mM) of the same molecule?
Answer: -0.144% (inactive)

Question: And the p53-positive nuclei, normalised [2, 8]?
Answer: 1.04% (inactive)

Question: And the p53-positive nuclei, normalised ([2]; measured here: p53 positive nuclei at 24 h, Library stock concentration: 500 nM)?
Answer: 0.0755%

Question: What about the p53-positive nuclei, normalised ([2]; measured here: p53 positive nuclei at 24 h, Library stock concentration: 1.5 uM) of the same molecule?
Answer: -0.239%

Question: What about the p53-positive nuclei, normalised ([2]; measured here: p53 positive nuclei at 24 h, Library stock concentration: 4.6 uM) of the same molecule?
Answer: -0.0294%

Question: What about the p53-positive nuclei, normalised ([2]; measured here: p53 positive nuclei at 24 h, Library stock concentration: 13.7 uM) of the same molecule?
Answer: -0.185%

Question: And the p53-positive nuclei, normalised ([2]; measured here: p53 positive nuclei at 24 h, Library stock concentration: 41 uM)?
Answer: -0.239%

Question: And the p53-positive nuclei, normalised ([2]; measured here: p53 positive nuclei at 24 h, Library stock concentration: 123 uM)?
Answer: -0.134%

Question: And the p53-positive nuclei, normalised ([2]; measured here: p53 positive nuclei at 24 h, Library stock concentration: 370 uM)?
Answer: -0.187%

Question: What about the p53-positive nuclei, normalised ([2]; measured here: p53 positive nuclei at 24 h, Library stock concentration: 1.111 mM) of the same molecule?
Answer: -0.0384%

Question: And the p53-positive nuclei, normalised [2, 9]?
Answer: 2.85%

Question: What about the p53-positive nuclei, normalised ([2]; measured here: p53 positive nuclei at 24 h, Library stock concentration: 3.333 mM) of the same molecule?
Answer: -0.036%

Question: What about the p53-positive nuclei, normalised [2, 10] of the same molecule?
Answer: 1.37%

Question: For COC(=O)C1C(O)CC[C@H]2CN3CCc4c([nH]c5ccccc45)[C@@H]3C[C@H]12 (stereo partly drawn), which nuclei count, normalised [1, 3] is on record?
Answer: 104%

Question: And the nuclei count, normalised [1, 5]?
Answer: 106%

Question: What about the p53-positive nuclei, normalised [2, 7] of the same molecule?
Answer: -0.11% (inactive)

Question: What about the p53-positive nuclei, normalised [2, 9] of the same molecule?
Answer: -0.356%

Question: Which results are given for CCCCCCCCCCCCCCP(=O)(O)O?
Answer: nuclei count, normalised ([1]; measured here: cell number at 24 h, concentration not given here): 105%; nuclei count, normalised ([1]; measured here: cell number at 48 h, concentration not given here): 107%; p53-positive nuclei, normalised ([2]; concentration not given here): -0.0194% (inactive); p53-positive nuclei, normalised ([2]; measured here: p53 positive nuclei at 24 h, concentration not given here): -0.0488%

Question: Which nuclei count, normalised ([1]; measured here: cell number at 24 h, Library stock concentration: 80 uM) does the source give for COc1ccc(N(C(=O)Nc2c(C)cccc2C)c2cc(Nc3ccc(N4CCN(C)CC4)cc3OC)ncn2)c(OC)c1 here?
Answer: 104%

Question: And the nuclei count, normalised ([1]; measured here: cell number at 24 h, Library stock concentration: 400 uM)?
Answer: 93.8%

Question: And the nuclei count, normalised ([1]; measured here: cell number at 24 h, Library stock concentration: 2 mM)?
Answer: 82.3%

Question: And the nuclei count, normalised [1, 4]?
Answer: 66%

Question: And the nuclei count, normalised ([1]; measured here: cell number at 48 h, Library stock concentration: 80 uM)?
Answer: 104%

Question: And the nuclei count, normalised ([1]; measured here: cell number at 48 h, Library stock concentration: 400 uM)?
Answer: 90.4%

Question: What about the nuclei count, normalised ([1]; measured here: cell number at 48 h, Library stock concentration: 2 mM) of the same molecule?
Answer: 64.8%

Question: What about the nuclei count, normalised [1, 6] of the same molecule?
Answer: 66.4%

Question: And the p53-positive nuclei, normalised ([2]; Library stock concentration: 80 uM)?
Answer: -0.0182% (inactive)

Question: And the p53-positive nuclei, normalised ([2]; Library stock concentration: 400 uM)?
Answer: -0.151% (inactive)

Question: And the p53-positive nuclei, normalised ([2]; Library stock concentration: 2 mM)?
Answer: -0.0629% (inactive)

Question: And the p53-positive nuclei, normalised [2, 8]?
Answer: 0.104% (inactive)

Question: What about the p53-positive nuclei, normalised ([2]; measured here: p53 positive nuclei at 24 h, Library stock concentration: 80 uM) of the same molecule?
Answer: -0.103%

Question: What about the p53-positive nuclei, normalised ([2]; measured here: p53 positive nuclei at 24 h, Library stock concentration: 400 uM) of the same molecule?
Answer: -0.0385%

Question: And the p53-positive nuclei, normalised ([2]; measured here: p53 positive nuclei at 24 h, Library stock concentration: 2 mM)?
Answer: -0.0916%

Question: And the p53-positive nuclei, normalised [2, 10]?
Answer: -0.0741%

Question: What does the source list for CN(C)Cc1c(C(=O)NCCOc2ccc(C(=O)NO)cc2)oc2ccccc12?
Answer: nuclei count, normalised [1, 3]: 40%; nuclei count, normalised [1, 5]: 23.5%; p53-positive nuclei, normalised [2, 7]: 74.6% (active); p53-positive nuclei, normalised [2, 9]: 61.4%

Question: With Cc1cc(C)c(N(Cc2ccccc2)S(=O)(=O)c2ccc(OCCNC(=O)c3cc4ccccc4o3)cc2)c(C(=O)NO)c1 as the molecule, how does the nuclei count, normalised ([1]; measured here: cell number at 24 h, Library stock concentration: 46 uM) read?
Answer: 106%

Question: And the nuclei count, normalised ([1]; measured here: cell number at 24 h, Library stock concentration: 278 uM)?
Answer: 102%

Question: And the nuclei count, normalised ([1]; measured here: cell number at 24 h, Library stock concentration: 1.67 mM)?
Answer: 106%

Question: And the nuclei count, normalised [1, 4]?
Answer: 108%

Question: What about the nuclei count, normalised ([1]; measured here: cell number at 48 h, Library stock concentration: 46 uM) of the same molecule?
Answer: 108%

Question: And the nuclei count, normalised ([1]; measured here: cell number at 48 h, Library stock concentration: 278 uM)?
Answer: 104%

Question: What about the nuclei count, normalised ([1]; measured here: cell number at 48 h, Library stock concentration: 1.67 mM) of the same molecule?
Answer: 111%

Question: What about the nuclei count, normalised [1, 6] of the same molecule?
Answer: 119%

Question: And the p53-positive nuclei, normalised ([2]; Library stock concentration: 46 uM)?
Answer: -0.344% (inactive)

Question: What about the p53-positive nuclei, normalised ([2]; Library stock concentration: 278 uM) of the same molecule?
Answer: -0.116% (inactive)

Question: What about the p53-positive nuclei, normalised ([2]; Library stock concentration: 1.67 mM) of the same molecule?
Answer: -0.271% (inactive)

Question: What about the p53-positive nuclei, normalised [2, 8] of the same molecule?
Answer: 0.0163% (inactive)

Question: And the p53-positive nuclei, normalised ([2]; measured here: p53 positive nuclei at 24 h, Library stock concentration: 46 uM)?
Answer: -0.21%

Question: What about the p53-positive nuclei, normalised ([2]; measured here: p53 positive nuclei at 24 h, Library stock concentration: 278 uM) of the same molecule?
Answer: -0.21%

Question: What about the p53-positive nuclei, normalised ([2]; measured here: p53 positive nuclei at 24 h, Library stock concentration: 1.67 mM) of the same molecule?
Answer: -0.139%

Question: What about the p53-positive nuclei, normalised [2, 10] of the same molecule?
Answer: -0.147%
